Hits are enriched below; roughly 18% of the tested compounds scored in any of these assays.
RORg inh: ROR gamma (mouse) transcription inhibition | P51450 | Drosophila S2 Gal4-RORgamma UAS-luciferase reporter, 20 h | Potency, µM (doses to about 53.6 µM), usual class: inhibitors | hit rate 5.4% among 310,000 | AID 2551; also: nearly all actives have a fitted effect of over 60% in size
Target sequence (P51450 whole entry, looked up, the tested form may be a part): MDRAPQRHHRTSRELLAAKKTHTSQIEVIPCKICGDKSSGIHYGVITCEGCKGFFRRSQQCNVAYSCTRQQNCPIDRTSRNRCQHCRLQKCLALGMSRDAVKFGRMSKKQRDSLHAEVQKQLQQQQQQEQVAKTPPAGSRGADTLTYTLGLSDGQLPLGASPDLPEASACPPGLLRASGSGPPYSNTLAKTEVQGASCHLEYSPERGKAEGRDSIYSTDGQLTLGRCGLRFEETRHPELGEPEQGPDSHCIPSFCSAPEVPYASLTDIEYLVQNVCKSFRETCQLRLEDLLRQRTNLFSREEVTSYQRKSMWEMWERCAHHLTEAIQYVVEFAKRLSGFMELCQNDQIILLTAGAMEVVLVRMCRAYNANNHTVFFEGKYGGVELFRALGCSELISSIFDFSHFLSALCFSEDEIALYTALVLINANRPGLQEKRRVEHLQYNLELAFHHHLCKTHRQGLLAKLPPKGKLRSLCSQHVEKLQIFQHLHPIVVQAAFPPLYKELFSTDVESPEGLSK
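Stable Schneider cell line, Gal4 DNA-binding domain fused to ROR gamma, UAS-luciferase. Cmpd 1 hr RT → CuSO4 700 uM final → 20 hr RT → luciferase reagent 10 min → luminescence.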
IL-1B inflam inh: inflammasome signaling inhibition, IL-1 beta readout. THP-1 LPS/ATP IL-1B secretion, AlphaLISA, 16 h; hits give low values. activity change, % at 57.5 µM. hit rate 4.7% among 360,000. AID 743279; in the data active = activity change below about -50%; inconclusive = mostly about -30% to -49%
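Secreted IL-1B measured by AlphaLISA bead assay after 16 h compound exposure of THP-1 cells; compounds (final up to 57.5 uM) added 1 h before LPS (250 ng/mL) and ATP (1.25 mM) stimulation; lower signal means less secretion.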
DT40 TDP1 no CPT: qHTS for Inhibitors of human tyrosyl-DNA phosphodiesterase 1 (TDP1): qHTS in cells in absence of CPT; DT40 Tdp1-/- hTDP1 cells, no CPT, ATP luminescence, 48 h; Potency, µM (titrated, usually from 46.2 µM), usual class: inhibitors; hit rate 15% among 420,000; also: nearly all actives have a fitted effect of over 55% in size
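Luminescent ATP content (CellTiter-Glo) served as the growth readout. Knockout chicken DT40 cells expressing human TDP1 were exposed to compounds without camptothecin for a minimum 48 hr at 37 °C.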
LDHA inh: inhibitors of human lactate dehydrogenase A | P00338 | purified LDHA, NADH/diaphorase-resazurin fluorescence; hits give low values | activity change, % (values are at about 110 or 230 µM) | hit rate 0.15% among 480,000; in the data active = activity change below about -30%; inconclusive = mostly about -25% to -30%
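Enzyme activity of human lactate dehydrogenase 5 (2 nM; 0.06 mM NADH, 0.2 mM pyruvate, 5 min, RT) is measured via a resazurin/diaphorase fluorescence readout of residual NADH.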
DT40 TDP1 CPT: DT40-hTDP1 cell growth loss with CPT; chicken DT40 Tdp1-/-;hTDP1 cells + 20 nM CPT, ATP luminescence, 48 h; Potency, µM (highest dose often 46.2 µM), actives largely listed as inhibitors; hit rate 12% among 420,000; also: nearly all actives have a fitted effect of over 55% in size
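Chicken DT40 Tdp1-/- cells stably complemented with human TDP1 were seeded at 400 cells/well in medium containing 20 nM camptothecin, exposed to pin-transferred compounds, and grown at 37 °C for at least 48 hr. Viability was read as ATP luminescence.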
Gal4-VP16 FLuc: Gal4-VP16 reporter inhibition counter-screen; Drosophila S2 Gal4-VP16 UAS-luciferase, luminescence, 20 h; Potency, µM (titrated, usually from 53.6 µM), usual class: inhibitors; hit rate 3.5% among 310,000;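 also: Gal4-VP16 expression switched on by copper sulfate through the metallothionein promoter; nearly all actives have a fitted effect of over 50% in size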
Numbers stand for hits; 0 = inactive; ? = inconclusive; - = no result given. Unless noted, calls follow the shape of the dose curve; as a rule, active = well fitted curve in the direction sought with a large enough effect; inconclusive = small, poorly fitted or top-dose-only effect, or another doubt; inactive = no such curve, though single readings can be large; an effect the other way counts as inactive or inconclusive.

SMILES | RORg inh | IL-1B inflam inh | DT40 TDP1 no CPT | LDHA inh | DT40 TDP1 CPT | Gal4-VP16 FLuc
C=CCn1c(=NC(=O)C2COc3ccccc3O2)sc2cccc(OC)c21 (stereo unspecified) | 0 | 0 | 23µM | 0 | ? | 0
CC(C)Oc1cc(F)ccc1-c1cc(C(=O)NCc2cccs2)[nH]n1 | - | 0 | ? | 0 | ? | -
COc1ccc(Br)cc1C1CC(=O)N2CN(C)CSC2=C1C#N (stereo unspecified) | 16µM | 0 | ? | 0 | ? | 0
CC1CCN(S(=O)(=O)c2ccc(C(=O)Nc3nc(-c4ccccc4)cs3)cc2)CC1 | - | - | - | 0 | - | -
CN(C)CCNc1nc(Oc2ccccc2)c2sccc2n1 | - | 0 | 0 | 0 | 0 | -
CCOC(=O)c1cnc2c(Cl)cccc2c1Nc1ccccc1OC | - | - | - | 0 | - | -
O=C(N/N=C/c1cc2c(cc1Cl)OCO2)c1ccc2c(c1)OCCO2 | 0 | -58.4 | ? | 0 | 0 | 0
CCOC(=O)N1CCN(C(=O)CSc2nc3c([nH]c4ccccc43)c(=O)n2CCOC)CC1 | 0 | 0 | 18µM | 0 | ? | 0
Cc1ccccc1CC1(CO)CCCN(C(=O)Cc2c(F)ccc(F)c2F)C1 (stereo unspecified) | ? | 0 | ? | 0 | 16µM | 0
O=C(CN(c1cc(Cl)cc(Cl)c1)S(=O)(=O)c1ccccc1)N1CCCC1 | - | - | - | 0 | - | -
COCCOC(=O)c1[nH]c2c(c1C)C(=O)CC(c1ccccc1)C2 (stereo unspecified) | ? | 0 | 0.92µM | 0 | 0.651µM | 0
O=C(CSCc1nc2ccccc2s1)NC1CCCCC1 | - | - | - | 0 | - | -
Cc1ccc(/C=C(\C#N)c2nn(-c3ccccc3)c(N)c2C#N)cc1 | ? | ? | 14.6µM | 0 | ? | 0
COC(=O)c1cnn(-c2ccc(C(=O)Nc3ccc(F)c(F)c3)cc2)c1N | - | - | - | 0 | - | -
C=CCn1c(SCc2nc3ccccc3c(=O)[nH]2)nc2scc(C3CC3)c2c1=O | 0 | 0 | 16µM | 0 | 15µM | 0
COc1c(Cl)cnn(-c2ccccc2)c1=O | 0 | -75 | 0 | 0 | 0 | 0
O=C1N=C(N2CCCCC2)S/C1=C\c1ccc(Br)cc1 | 0 | 0 | ? | 0 | 0 | 0
CC(C)C(=O)Nc1ccc(NC(=O)c2ccc([N+](=O)[O-])cc2Cl)cc1 | ? | 0 | 18µM | 0 | ? | 0
c1ccc2[nH]c3cc4ncnc4cc3nc2c1 | ? | -57 | 18µM | 0 | ? | 0
NC(=S)N/N=C/c1cccc(O)c1O | 7.1µM | 0 | 0.92µM | 0 | 0.58µM | ?
c1ccc(-c2ccc(CNCc3ccco3)cc2)cc1 | - | - | - | 0 | - | -
CCc1nnc2ccc(NCc3ccc(F)cc3)nn12 | - | - | - | 0 | - | -
O=C(O)C(=O)/C(=C/c1ccsc1)c1ccc2ccccc2n1 | - | - | - | 0 | - | -
COc1ccc(CCNC(=O)CCCn2nc(C)c3sc4ccccc4c3c2=O)c(OC)c1 | - | - | ? | 0 | 23.1µM | -
Cc1ccc(-c2csc3ncnc(Nc4ccc(C(=O)O)cc4)c23)cc1 | ? | 0 | ? | 0 | ? | 0
SMILES | RORg inh | IL-1B inflam inh | DT40 TDP1 no CPT | LDHA inh | DT40 TDP1 CPT | Gal4-VP16 FLuc
COc1ccccc1-c1sc2ccccc2c1-c1ccccc1OC | - | 0 | ? | 0 | ? | -
CC(C)(C)NCC(O)COc1ccccc1C(C)(C)C (stereo unspecified) | 0 | ? | ? | 0 | ? | 0
Cc1ccc(C)c(Cc2c(C)nc3c(C(=O)NCc4ccc5c(c4)OCO5)cnn3c2C)c1 | 0 | - | - | - | - | 0
CCOC(=O)C1=C(CC)OC(N)=C(C#N)C1c1ccc(OC)cc1OC (stereo unspecified) | ? | 0 | ? | 0 | 0 | 0
COc1cc(/C=N/NC(=O)C2C3CCCCC32C)cc(Br)c1O (stereo unspecified) | 7.08µM | 0 | 0 | 0 | 0 | 5.01µM
CC(=O)N1CCCc2ccc(NS(=O)(=O)c3cccc(Cl)c3)cc21 | - | - | 0 | 0 | 0 | -
CC(C)(C)NC(=O)c1ccccc1SCc1ccc(F)cc1 | - | - | - | 0 | - | -
COc1cc(CN2CCC(CO)(CCOc3ccccc3)CC2)cc(OC)c1OC | 0 | 0 | 0 | 0 | 0 | 0
C=CCn1c(SCC(=O)N2CCOCC2)nc2sc3c(c2c1=O)CCCC3 | 0 | -77 | 18µM | 0 | ? | 0
CCOC(=O)c1c(C)[nH]c(C(=O)OC(C)C(=O)NCc2ccccc2)c1C (stereo unspecified) | - | 0 | 0 | 0 | ? | -
CC(=O)c1ccc(NC(=O)/C(Cl)=C/c2ccccc2)cc1 | 0 | -62.5 | 0 | 0 | 0 | ?
COc1ccc(C(=O)COC(=O)[C@H](C)NS(=O)(=O)c2ccc(NC(C)=O)cc2)cc1OC | - | -93 | 0 | 0 | 0 | -
Cc1cccc(C)c1NC(=O)C(c1ccnc2ccccc12)n1c(=O)c(-c2ccccc2)nc2ccccc21 (stereo unspecified) | - | 0 | 14.6µM | 0 | ? | -
O=C(CNc1ccc(Br)cc1)c1ccccc1 | 0 | 0 | 0 | 0 | ? | 0
